# Sampled rows, rich in hits. Any-hit rate of the full collection: about 9%.
# HTT aggregate – mutant huntingtin aggregation inhibition. 1.1% of 220,000 active. PC12 HttQ103-GFP aggregates, Acumen cytometry, 40 h. Potency, µM (highest dose often 46.1 µM), without a hit: at the highest dose activity change, negative = inhibition, usual class: inhibitors; further: on the % scale 0 is the no-effect control and ±100 the full control effect; nearly all actives have a fitted effect of over 60% in size
#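 Read-out: GFP aggregate count by laser scanning cytometer (488 nm excitation, 500-530 nm emission, 1–25 µm objects >6 SD above background). Cells: PC12, inducible HTTex1-Q103-GFP, 100 nM tebufenozide; compounds titrated.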
# HPGD inh – inhibitors of human 15-hydroxyprostaglandin dehydrogenase (HPGD) | P15428 | purified HPGD, NADH fluorescence kinetic, PGE2 substrate | Potency, µM, inactives show at the top dose activity change, negative = inhibition, usual class: inhibitors | 4.3% of 150,000 active | AID 894; active means well fitted inhibition curve with a large enough effect, not every such curve was filed as active; inconclusive means small, poorly fitted or top-dose-only effect, or another doubt; inactive means no such curve, though single readings can be large or run the other way; further: on the % scale 0 is the no-effect control and ±100 the full control effect
#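 NADH formation kinetics: reaction with 30 uM PGE2 and 1 mM NAD+ (final), 20 nM enzyme, Tris-HCl pH 8 with Tween 20, after 15 min compound preincubation at room temperature. Fluorescence change, last versus first of five reads.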
# Lamin A splicing – changes lamin A minigene splicing in HeLa cells | HeLa LMNA splicing GFP/RFP minigene ratio, 48 h | Potency, µM (top dose mostly 46.1 µM), without a hit: at the highest dose ratio change, negative = inhibition, most hits filed as inhibitors | 0.01% of 200,000 active; active means well fitted inhibition curve with a large enough effect in the signal ratio, with a control signal flat, not every such curve was filed as active; inconclusive means small, poorly fitted or top-dose-only effect, or effect the other way, or a change in a side signal; the % refers to the signal ratio; further: on the % scale 0 is the no-effect control and ±100 the full control effect
#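 Read-out is the ratio of GFP to DsRed2 object intensity, acquired by 488 nm laser-scanning cytometry on HeLa lamin A-EGFP minigene reporter cells. Compound incubation 48 hrs at 37 °C in Opti-MEM with 2% FBS; DMSO 0.5% final.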
# ALDH1A1 block – ALDH1A1 (human) enzyme inhibition | 7.3% of 220,000 active | Potency, µM (highest dose often 75.3 µM), inactives show top-dose activity, negative = inhibition, most hits filed as inhibitors | AID 1030 | Purified ALDH1A1, NADH fluorescence, propionaldehyde substrate; active means well fitted inhibition curve with a large enough effect, not every such curve was filed as active; inconclusive means small, poorly fitted or top-dose-only effect, or another doubt; inactive means no such curve, though single readings can be large or run the other way;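 further: plate controls were no enzyme wells and a reference inhibitor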
# Target sequence (P00352 whole entry, looked up): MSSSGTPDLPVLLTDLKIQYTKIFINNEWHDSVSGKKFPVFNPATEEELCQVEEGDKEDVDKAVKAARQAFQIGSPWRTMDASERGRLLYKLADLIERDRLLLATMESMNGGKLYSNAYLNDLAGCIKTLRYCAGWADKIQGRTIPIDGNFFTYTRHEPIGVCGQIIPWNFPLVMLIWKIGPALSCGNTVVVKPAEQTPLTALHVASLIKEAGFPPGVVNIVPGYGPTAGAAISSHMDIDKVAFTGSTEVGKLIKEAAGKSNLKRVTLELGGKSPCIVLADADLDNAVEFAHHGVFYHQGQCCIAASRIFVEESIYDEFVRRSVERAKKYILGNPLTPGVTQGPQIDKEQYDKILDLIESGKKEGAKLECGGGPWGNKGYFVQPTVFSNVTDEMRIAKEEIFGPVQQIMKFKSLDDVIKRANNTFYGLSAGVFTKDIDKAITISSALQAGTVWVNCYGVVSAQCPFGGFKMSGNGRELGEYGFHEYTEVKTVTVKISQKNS
# HTT ATP protect – cytoprotection in Huntington HTT-Q103 PC12 cell model | PC12 HTT-Q103 induced, cytoprotection, ATP luminescence, 40 h | AID 1471 | 0.14% of 230,000 active | Potency, µM (titrated, usually from 56.4 µM), for the others: cytoprotection (ATP increase), usual class: activators; further: % of control where 0% means no effect; nearly all actives have a fitted effect of over 45% in size
#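 Compounds added alongside 100 nM tebufenozide, which induces toxic Q103 huntingtin exon 1-GFP in stable PC12 cells; surviving cells quantified by luminescent ATP measurement. Medium: phenol red-free DMEM, 5% equine and 5% calf serum.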
# Luc counter – counter-screen: inhibitors of Kinase-Glo firefly luciferase. Q27757. Kinase-Glo luciferase, ATP luminescence, 8 min. Potency, µM (series often up to 38.3 µM), for the others: at the top dose activity change, negative = inhibition, most hits filed as inhibitors. 0.28% of 200,000 active; further: on the % scale 0 is the no-effect control and ±100 the full control effect; nearly all actives have a fitted effect of over 60% in size
#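 Compound is pinned into ATP-containing buffer (10 uM ATP, imidazole pH 7.2, 7 mM MgCl2). Kinase-Glo luciferase reagent is then added. Light output is recorded following an 8-min room-temperature incubation.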
# An asterisk follows results filed as active; ? = inconclusive; nt = no result given; [ ] = dose if it differs, or a comment. Unless noted, the call rests on the fitted dose curve; in most records, active means well fitted curve in the direction sought with a large enough effect; inconclusive means small, poorly fitted or top-dose-only effect, or another doubt; inactive means no such curve, though single readings can be large; an effect the other way counts as inactive or inconclusive. Potency means the concentration at half of the fitted maximal effect.
SMILES,HTT aggregate,HPGD inh,Lamin A splicing,ALDH1A1 block,HTT ATP protect,Luc counter
CC1(C)Cc2nc3oc4c(=S)nc[nH]c4c3cc2CO1,-6%,28µM*,-12%,3.2µM*,-21%,-7%
O=C(CCCC(=O)OCC(=O)c1cccs1)Nc1ccc(Oc2ccccc2)cc1,15%,-26%,6%,?,-62%,-3%
O=C(C[n+]1cc(-c2ccc(Cl)cc2)n2c1CCCCC2)c1ccccc1,-4%[9.22 µM],nt,nt,nt,26%[10 µM],nt
COC(=O)c1sccc1S(=O)(=O)N(CC(=O)Nc1ccccc1)c1ccccc1,nt,nt,-4%[46 µM],nt,nt,nt
COc1ccc([N+](=O)[O-])cc1N(CC(=O)Nc1ccccc1C(=O)N1CCCC1)S(C)(=O)=O,6%[9.22 µM],nt,nt,6%,4%[10 µM],nt
CCc1ccc(C(C)NC(=O)Cc2ccc(F)cc2)cc1 (stereo not given),10%,nt,nt,6%,6%,0%
CCOC(=O)C1(CCCc2ccccc2)CCN(C(=O)CCN2CCCCC2=O)CC1,2%[9.22 µM],nt,nt,4.5µM*,19%[10 µM],-1%
COc1ccccc1NC(=S)NC(C)=O,16%,nt,-16%[46 µM],9%,-11%,1%
Cc1ccccc1NC(=O)C1CCCN(S(=O)(=O)c2cnc[nH]2)C1 (stereo not given),-16%,-10%,-5%,3%,-3%,2%
CCc1ccc(NC2CC(=O)N(c3ccc(OC)cc3OC)C2=O)cc1 (stereo not given),-20%,-10%,-8%,-16%,-12%,0%
CCN(CC(=O)Nc1cc(C)nn1-c1nc(C)cc(C)n1)Cc1ccccc1,-6%[9.22 µM],0%,-18%,20µM*,-19%,-1%
CCSC(=O)CCCCCCCCCCCO,6%,-5%,-7%,-5%,15%,-4%
Cc1nnc(SCCn2c(Br)nc3c2c(=O)[nH]c(=O)n3C)s1,10%,-14%,1%,7.9µM*,6%[0.074 µM],0%
COc1ccc(S(=O)(=O)NCCSc2ccc(C)cc2)cc1OC,?,-23%,?,5µM*,13%,0%
Cc1cc(C(=O)Nc2sc3c(c2C#N)CCC3)no1,-7%,-10%,-24%,?,-82%,-2%
CN(C)CCn1c(C(=O)Nc2ccccc2)cc2ccccc21,3.2µM*,nt,2%,24%,38%,nt
Oc1ccc(Cl)cc1C1=NNC(c2ccc(Cl)cc2)C1 (stereo not given),5%,?,?,?,13%[10 µM],-1%
CN(C)c1ccc(/C=C(\C#N)c2ccccn2)cc1,5%,-22%,?,9.5µM*,-86%[10 µM],7.9µM*
COCCNC(=O)c1cc2cc(Br)cc(Br)c2oc1=O,-5%,nt,15%[46 µM],?,-17%,1%
CCc1ccccc1NS(=O)(=O)c1ccc2[nH]cc(C(=O)NC3CCCC3)c(=O)c2c1,-25%,-28%,?,20µM*,nt,-2%
CCOc1ccccc1OCCCOc1ccc([N+](=O)[O-])cc1Cl,-13%,-6%,?,?,-38%,1%
COc1ccc(OC)c(/C=N/Nc2nncn2/N=C/c2cc(OC)ccc2OC)c1,?,-10%,?,?,nt,-7%
C=CCSc1nc2c(c(=O)[nH]c(=O)n2C)n1CC,4%,14µM*,3%,14µM*,15%[10 µM],1%
Cc1c(Cl)c(C(=O)N2CCCc3ccccc32)nn1C,4%,-12%,3%,?,-20%,-4%
CC(=O)c1ccccc1Oc1nc(CN2CCOCC2)nc2scc(-c3cccs3)c12,12%,-5%,21%,22µM*,-30%[0.074 µM],-2%
c1ccc(N2CCN(c3cnc4ccccc4n3)CC2)cc1,?,22µM*,0%,?,-76%,-7%
COC(=O)c1c(NC(=S)Nc2ccc(CC(=O)O)cc2)sc(C)c1C,9%,-26%,9%,25µM*,-1%[10 µM],0%
O=S(=O)(NCc1c(Cl)cccc1Oc1ccccc1)c1ccccc1,2%[9.22 µM],nt,nt,nt,13%[10 µM],nt
